Calls of active or inactive are those of the source.
What was measured:
[1] = tested on: Human papillomavirus type 1a protein E7 (residues 44-93); assay: small molecules binding HPV E7 44-93 – biochemical, small-molecule microarray, residues 44-93, 635 nm fluorescence, primary screen (AID 1108); conditions: fluorescence 635 nm, higher = more signal;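 further: E7 fragment applied at 1 µg/mL in TBST for 1 h at 4 C; score combines spot fluorescence with its signal to noise ratio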
[2] = hepatitis C replication reporter changes, two-sided – Huh7 cells, luciferase reporter, HCV replication inhibitor project, primary screen (AID 1109); conditions: Huh7 HCV replicon luciferase reporter, 48 h; higher = more signal;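 further: huh7 hepatoma cells harbouring a luciferase neomycin HCV replicon reporter; luciferase luminescence as measure of HCV replicon replication; test concentration not given here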
[3] = target: Left-right determination factor 2 (Homo sapiens) (UniProt O00292); assay: small molecules binding LEFTY2 protein – biochemical, small-molecule microarray, 635 nm fluorescence scan, primary screen (AID 1110); conditions: higher = more signal
Chain of Left-right determination factor 2 (Homo sapiens) (O00292 whole entry, looked up): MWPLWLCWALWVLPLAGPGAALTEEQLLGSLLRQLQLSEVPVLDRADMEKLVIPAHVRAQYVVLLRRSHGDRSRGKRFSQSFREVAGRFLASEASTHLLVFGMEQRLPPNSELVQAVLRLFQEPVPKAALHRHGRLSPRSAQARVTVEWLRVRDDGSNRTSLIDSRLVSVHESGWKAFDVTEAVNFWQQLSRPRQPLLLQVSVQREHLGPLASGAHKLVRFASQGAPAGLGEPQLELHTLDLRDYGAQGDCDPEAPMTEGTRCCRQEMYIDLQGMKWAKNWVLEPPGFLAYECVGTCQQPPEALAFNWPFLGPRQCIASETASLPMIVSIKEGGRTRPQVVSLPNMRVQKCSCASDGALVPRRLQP

[4] = target: Calmodulin-1 (Homo sapiens) (UniProt P0DP23); assay: small molecules binding calmodulin-1 with EGTA – biochemical, small-molecule microarray, Cy5-labelled CALM1, profiling panel (AID 1111); conditions: Cy5-CALM1 binding fluorescence, higher = more signal;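 further: labelled calmodulin applied in Tris saline Tween buffer holding calcium plus EGTA and DTT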
[5] = target: Calmodulin-1 (Homo sapiens) (UniProt P0DP23); assay: small molecules binding Ca-loaded calmodulin-1 – biochemical, small-molecule microarray, Cy5-labelled CALM1, plus calcium, artefact control for SMM control-protein annotation, profiling panel (AID 1112); conditions: Cy5-CALM1 binding fluorescence, higher = more signal;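 further: score merges spot fluorescence with signal to noise from triplicate slides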
[6] = probe aWnt5a binding to arrayed compounds – biochemical, biotinylated probe, 635/667 nm fluorescence, primary screen (AID 1113); conditions: small-molecule microarray, higher = more signal;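 further: score merges 667 nm fluorescence intensity with signal-to-noise per printed feature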
[7] = probe aShh binding to arrayed compounds – biochemical, biotinylated probe, 635/667 nm fluorescence, primary screen (AID 1114); conditions: small-molecule microarray, higher = more signal;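 further: probe is biotin-labelled aShh protein from a stem cell growth factor screen; measures binding of labelled protein to compounds printed on the slide; score merges feature fluorescence at 667 nm with signal-to-noise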
[8] = probe aNog binding to arrayed compounds – biochemical, biotinylated probe, 635/667 nm fluorescence, primary screen (AID 1115); conditions: small-molecule microarray, higher = more signal;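 further: probe is biotinylated aNog protein used at 0.15 µg/mL for 1 h at 4 C; z-score combines 667 nm fluorescence of each spot with its signal to noise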
[9] = target: Torsin-1A-interacting protein 1 (Homo sapiens) (UniProt Q5JTV8); assay: compound microarray binding of lysate hLAP1 – cell lysate, small-molecule microarray, COS7 lysate, 635/667 nm fluorescence, primary screen (AID 1116); conditions: 635 nm fluorescence, higher = more signal
Chain of Torsin-1A-interacting protein 1 (Homo sapiens) (Q5JTV8 whole entry, looked up): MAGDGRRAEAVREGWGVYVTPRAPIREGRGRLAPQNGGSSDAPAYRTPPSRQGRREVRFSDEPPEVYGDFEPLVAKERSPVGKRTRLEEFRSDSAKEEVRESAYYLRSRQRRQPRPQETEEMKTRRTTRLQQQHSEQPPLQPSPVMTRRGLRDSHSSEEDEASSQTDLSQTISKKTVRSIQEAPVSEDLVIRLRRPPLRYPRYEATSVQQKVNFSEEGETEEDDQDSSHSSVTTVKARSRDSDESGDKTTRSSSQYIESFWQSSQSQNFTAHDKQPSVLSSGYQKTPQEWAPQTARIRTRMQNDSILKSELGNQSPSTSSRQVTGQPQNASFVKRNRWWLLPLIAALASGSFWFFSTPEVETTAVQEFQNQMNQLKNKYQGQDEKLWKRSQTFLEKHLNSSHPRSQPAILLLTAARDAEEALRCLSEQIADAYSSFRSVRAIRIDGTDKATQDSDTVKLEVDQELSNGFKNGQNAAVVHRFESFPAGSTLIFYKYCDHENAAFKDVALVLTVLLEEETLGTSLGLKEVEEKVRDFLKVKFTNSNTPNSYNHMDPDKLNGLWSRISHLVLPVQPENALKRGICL

[10] = target: Alpha-bungarotoxin (Bungarus multicinctus) (UniProt P60615); assay: compounds binding labelled alpha-BTX control protein – biochemical, small-molecule microarray, Alexa647 label, 635/667 nm fluorescence, artefact control for SMM control protein annotation, profiling panel (AID 1117); conditions: alpha-BTX-A647 binding fluorescence, higher = more signal
Chain of Alpha-bungarotoxin (Bungarus multicinctus) (P60615 whole entry, looked up): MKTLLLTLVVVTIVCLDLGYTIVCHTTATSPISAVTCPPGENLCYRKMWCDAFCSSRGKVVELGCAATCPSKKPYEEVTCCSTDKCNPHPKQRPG

Albumin (Bos taurus) = Albumin (Bos taurus) (UniProt P02769); assay: compounds binding labelled BSA control protein – biochemical, small-molecule microarray, Alexa647 label, 635/667 nm fluorescence, artefact control for SMM control protein annotation, profiling panel (AID 1118); conditions: BSA-A647 binding, fluorescence 635 nm, higher = more signal;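 further: score merges 667 nm emission intensity and signal-to-noise per printed compound spot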
Chain of Albumin (Bos taurus) (P02769 whole entry, looked up): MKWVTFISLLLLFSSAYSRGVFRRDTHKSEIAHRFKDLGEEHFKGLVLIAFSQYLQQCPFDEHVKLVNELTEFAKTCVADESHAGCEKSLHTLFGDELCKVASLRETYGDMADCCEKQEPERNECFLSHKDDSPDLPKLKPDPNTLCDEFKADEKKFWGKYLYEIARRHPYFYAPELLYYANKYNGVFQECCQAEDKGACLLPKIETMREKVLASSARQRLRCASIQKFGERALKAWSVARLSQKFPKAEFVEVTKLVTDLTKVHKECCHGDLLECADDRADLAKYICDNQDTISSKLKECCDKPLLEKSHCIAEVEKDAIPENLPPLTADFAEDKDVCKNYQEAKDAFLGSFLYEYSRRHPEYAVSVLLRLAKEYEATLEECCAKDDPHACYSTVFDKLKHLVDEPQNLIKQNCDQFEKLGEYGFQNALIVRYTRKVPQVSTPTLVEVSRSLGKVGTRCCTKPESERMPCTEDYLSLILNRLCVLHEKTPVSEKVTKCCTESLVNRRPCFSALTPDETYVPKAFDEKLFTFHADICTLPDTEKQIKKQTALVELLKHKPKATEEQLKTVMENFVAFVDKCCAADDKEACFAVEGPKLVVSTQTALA

[11] = probe aXIP binding to arrayed compounds – biochemical, NeuroSMM set, 635/667 nm fluorescence, primary screen (AID 1119); conditions: small-molecule microarray, higher = more signal, called active from +8 up or from −8 down;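 further: probe is the protein aXip251-270 applied at 1 µg/mL to compound-printed slides; binding of probe to printed compounds measured as 667 nm fluorescence plus signal to noise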
[12] = probe aNOTCH3 binding on compound microarray – biochemical, small-molecule microarray, 635/667 nm fluorescence, primary screen (AID 1120); conditions: higher = more signal;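 further: probe is a biotin-tagged antibody raised against NOTCH3 rather than NOTCH3 protein; score merges spot fluorescence near 667 nm with spot signal to noise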
[13] = probe aNOTCH2 binding on compound microarray – biochemical, small-molecule microarray, 635/667 nm fluorescence, primary screen (AID 1121); conditions: higher = more signal;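 further: score merges feature fluorescence read at 667 nm with its signal to noise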
[14] = target: Carbonic anhydrase 2 (Homo sapiens) (UniProt P00918); assay: compounds binding carbonic anhydrase 2 – biochemical, small-molecule microarray, Alexa647-labelled CAII, profiling panel (AID 1122); conditions: CAII-A647 binding fluorescence, higher = more signal
[15] = COS7 lysate on small-molecule microarray, probe aHis, 635 nm (AID 1123); conditions: COS7 cell lysate, fluorescence, higher = more signal;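 further: z-score combines 667nm fluorescence intensity with signal-to-noise per printed compound spot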
[16] = probe aLAP1 signal on lysate-treated microarray – cell lysate, small-molecule microarray, COS7 lysate, primary screen (AID 1124); conditions: probe aLAP1, fluorescence, higher = more signal;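 further: lysate comes from COS7 cells expressing LAP1 and is applied at 0.3 µg/mL; score merges spot fluorescence near 667 nm with signal-to-noise over triplicate slides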
Sam68 (KHDRBS1) = assay: compounds binding KHDRBS1 protein – biochemical, small-molecule microarray, 635 nm fluorescence, primary screen (AID 1125); conditions: higher = more signal;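 further: score merges 667 nm channel intensity with signal to noise over triplicate slides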
[17] = tested on: Chordin-like protein 2 (CHRDL2); assay: compounds binding chordin-like 2 – biochemical, small-molecule microarray, 635 nm fluorescence, primary screen (AID 1126); conditions: fluorescence 635 nm, higher = more signal;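 further: printed compound slides probed with Chrdl2 protein at 4 µg/mL for 1 h at 4 C; score merges 667 nm emission intensity with signal to noise over three replicate slides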
[18] = target: Concanavalin-A (Canavalia ensiformis) (UniProt P02866); assay: compounds binding concanavalin A lectin – biochemical, small-molecule microarray, Alexa647 label, 635 nm, artefact control for SMM control protein annotation, primary screen (AID 1127); conditions: ConA-A647 binding fluorescence, higher = more signal;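 further: z combines 667 nm emission intensity with signal-to-noise across three replicate slides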
Chain of Concanavalin-A (Canavalia ensiformis) (P02866 whole entry, looked up): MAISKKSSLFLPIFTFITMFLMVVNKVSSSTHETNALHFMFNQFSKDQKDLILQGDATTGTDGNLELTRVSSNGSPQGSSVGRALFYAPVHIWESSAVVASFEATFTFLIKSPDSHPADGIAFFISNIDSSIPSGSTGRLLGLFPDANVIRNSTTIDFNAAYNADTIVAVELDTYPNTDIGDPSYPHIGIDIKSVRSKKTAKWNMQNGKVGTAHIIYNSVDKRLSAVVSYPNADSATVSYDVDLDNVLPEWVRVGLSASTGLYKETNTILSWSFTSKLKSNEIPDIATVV

Compound | composite z-score [1] | z-score [2] | composite z-score [3] | composite z-score [4] | composite z-score [5] | composite z-score [6] | composite z-score [7] | composite z-score [8] | composite z-score [9] | composite z-score [10] | composite z-score (Albumin (Bos taurus)) | composite Z-score [11] | composite z-score [12] | composite z-score [13] | composite z-score [14] | composite z-score [15] | composite z-score [16] | composite z-score (Sam68 (KHDRBS1)) | composite z-score [17] | composite z-score [18]
C#CCCCON=C1C[C@@H](O)[C@@H](O)[C@@H]2[C@@H]3C(=O)N(C4CCCCC4)C(=O)[C@@H]3CC[C@@H]12 | 0.428 | -0.0098 | 0.321 | -0.346 | -0.342 | -0.0685 | -0.212 | -0.494 | 0.366 | 0.281 | 0.42 | 0.0436 (inactive) | -0.11 | -0.129 | 0.621 | 0.65 | 0.172 | -0.513 | 0.422 | 0.335
CC(C)CON=C1[C@H]2CCn3c(=O)n(C)c(=O)n3[C@H]2[C@H](O)[C@@H]2O[C@H]12 | 0.274 | 0.104 | 0.494 | -0.0875 | -0.609 | -0.127 | 0.0796 | -0.232 | 0.18 | 0.255 | -0.0213 | -0.483 (inactive) | 0.236 | -0.139 | -0.148 | -0.818 | 0.854 | 0.471 | 0.783 | 0.328
CO[C@@H]1C=CCC(=O)N[C@@H](C)C(=O)OC[C@@H](NS(=O)(=O)c2ccc(C)cc2)[C@H](C)C=CCC(=O)OC[C@H]1C | -0.844 | 0.46 | 0.957 | -0.062 | -0.417 | -0.18 | 0.0442 | -0.0116 | -0.159 | -0.135 | -1.19 | 0.51 (inactive) | -0.0898 | -0.242 | -0.662 | -0.971 | -0.0366 | -0.583 | 1.07 | -0.479
C[C@H]1CC[C@H]2C(=O)O[C@H](CO)CN2[C@@H]1c1ccc(Br)cc1 | 0.33 | -0.0002 | 0.217 | -0.25 | -0.445 | -0.213 | -0.276 | -0.234 | -0.138 | 0.126 | 0.167 | 0.436 (inactive) | 0.0081 | -0.124 | -0.11 | -0.0346 | 0.0438 | 0.424 | 0.229 | -0.453
CSCC[C@@H]1NC(=O)CC=C[C@@H](C)COC(=O)[C@H](C)COC1=O | -1.63 | 0.894 | 1.71 | -2.28 | -3.17 | -0.286 | -0.0035 | -0.321 | 0.443 | -1.96 | -0.891 | 3.62 (inactive) | -0.172 | 0.059 | -0.682 | -0.808 | -0.848 | 1.02 | 1.64 | -2.98
CC(C)=CCCC(C)=CCON=C1C[C@@H](O)[C@@H](O)[C@@H]2[C@@H]3C(=O)N(Cc4ccc5c(c4)OCO5)C(=O)[C@@H]3CC[C@H]12 | 1.38 | -1.45 | 0.546 | -0.588 | -1.11 | -0.0346 | -0.2 | -0.28 | 0.142 | 0.168 | 0.0686 | -0.16 (inactive) | 0.0568 | 0.428 | 0.389 | 1.17 | 0.206 | 0.945 | 0.957 | -0.0491

— PubChem BioAssay
